# Compound activity deposited in PubChem BioAssay by National Center for Advancing Translational Sciences (NCATS).
# Hits are enriched below; roughly 7.3% of the tested compounds scored in any of these assays.
# IP6K1 inh – blocks human inositol hexakisphosphate kinase 1. Q92551. IP6K1 kinase, ADP-Glo luminescence, 2 h; hits give low values. activity change, % (series mostly up to about 58 µM). actives 0.81% (n = 140,000). AID 1645851; in the data active = activity change below about -25%
#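 ADP-Glo luminescence measures ADP made by human IP6K1 during a 2 h RT reaction with ATP/IP6 (mix at 1.3 mM/130 uM); top library doses 57.5 and 19.1 uM final.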
# HEK cytotox – HEK 293 cell cytotoxicity. HEK 293 viability, ATP luminescence (CellTiter-Glo), 48-72 h. AID 1345083. actives 6.6% (n = 94,000). Potency, µM (titrated, usually from 115 µM), actives largely listed as inhibitors; note: nearly all actives have a fitted effect of over 60% in size
#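 Cells seeded first (HEK 293, 250 cells/well), then compound added by pintool. Incubation ran 48 or 72 hr at 37 degree Celsius. CellTiter-Glo was added and luminescence imaged after 10 min at room temperature.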
# SNCA expr inh – inhibitors of alpha-synuclein (SNCA) gene expression | AID 1671194 | HEK-293 SNCA-luciferase knock-in, luminescence, 24 h | actives 0.17% (n = 140,000) | Potency, µM (highest dose often 57.2 µM), hits mostly inhibitors; note: nearly all actives have a fitted effect of over 45% in size
# HEK293 viab – cell viability loss counter-screen | HEK-293-SNCA-luc viability, GF-AFC fluorescence, 24 h | Potency, µM (series often up to 57.1 µM), actives largely listed as cytotoxic | actives 0.12% (n = 150,000); note: nearly all actives have a fitted effect of over 30% in size
#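 HEK-293-SNCA-luc cells (1500/well) plated 24 h, then exposed 24 h to a dilution series; GF-AFC added 30 min at 37C, fluorescence 405/540 nm; normalised to medium-only and DMSO wells, Hill fit.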
# 3T3 cytotox – cytotoxic compounds in NIH 3T3 cells | NIH 3T3 viability, CellTiter-Glo ATP luminescence, 48-72 h | AID 1345082 | Potency, µM (top dose mostly 96.7 µM), hits mostly inhibitors | actives 4.3% (n = 94,000); note: nearly all actives have a fitted effect of over 55% in size
#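 Cytotoxicity was measured by CellTiter-Glo ATP luminescence after 48 or 72 h compound exposure at 37 °C. Mouse NIH 3T3 fibroblasts were seeded at 400 cells/well and dosed by 23 nL pin transfer.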
# Luciferase inh – inhibitors of firefly (Photinus pyralis) luciferase. purified P. pyralis luciferase, luminescence, biochemical. Potency, µM (doses to about 115 µM), hits mostly inhibitors. actives 2.5% (n = 76,000). AID 1347043; note: nearly all actives have a fitted effect of over 65% in size
# Target sequence (P08659 whole entry, looked up): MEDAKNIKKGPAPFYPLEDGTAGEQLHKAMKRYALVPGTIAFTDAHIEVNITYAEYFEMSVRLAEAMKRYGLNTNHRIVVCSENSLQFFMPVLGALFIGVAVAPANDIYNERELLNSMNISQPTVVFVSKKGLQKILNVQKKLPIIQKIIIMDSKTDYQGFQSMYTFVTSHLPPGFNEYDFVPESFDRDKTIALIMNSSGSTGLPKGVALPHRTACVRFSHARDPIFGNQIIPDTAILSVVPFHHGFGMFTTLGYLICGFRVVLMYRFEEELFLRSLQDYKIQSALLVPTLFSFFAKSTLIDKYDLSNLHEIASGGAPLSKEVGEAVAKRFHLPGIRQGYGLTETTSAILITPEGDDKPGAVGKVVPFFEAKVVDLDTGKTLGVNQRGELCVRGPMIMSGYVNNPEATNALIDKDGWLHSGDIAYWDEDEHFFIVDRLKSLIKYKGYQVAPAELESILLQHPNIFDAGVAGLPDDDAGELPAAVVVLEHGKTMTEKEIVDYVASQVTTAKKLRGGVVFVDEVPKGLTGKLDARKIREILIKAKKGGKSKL
#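 Purified 10nM P. pyralis luciferase with 10uM D-luciferin and 10uM ATP in 50mM Tris acetate pH 7.5, 10mM Mg acetate, 0.01% Tween-20, 0.05% BSA. qHTS titration; luminescence read by CCD imager.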
# Hits are given with their value; . = inactive; ? = inconclusive; / = not tested or not shown; [ ] = another dose, or the depositor's remark. Unless noted, calls come from the whole dose curve; as a rule, active = well fitted curve in the direction sought with a large enough effect; inconclusive = small, poorly fitted or top-dose-only effect, or another doubt; inactive = no such curve, though single readings can be large; an effect the other way counts as inactive or inconclusive.
SMILES,IP6K1 inh,HEK cytotox,SNCA expr inh,HEK293 viab,3T3 cytotox,Luciferase inh
COc1ccc(CN2Cc3[nH]cnc3C[C@H]2C(=O)N2CCC(Cc3ccccc3)CC2)cc1,.,79.4µM,.,.,17.8µM,.
Cc1ccc(-c2nc(C(=O)NCc3cccc(C)c3)no2)cc1,.,79.4µM,.,.,?,?
COc1ccccc1C(=O)N1CCCn2nc(C)c(-c3ccccc3-c3ccccc3)c21,.,89µM,.,.,?,.
Cc1ccc(Nc2ccnc(N3CCCC(C(=O)NCCCc4ccccc4)C3)n2)cc1 (configuration not stated),.,5µM,?,.[12.5 µM],?,/
O=C(Cc1cccc(F)c1)N1CCC(n2cc(-c3nc(-c4ccccc4)no3)nn2)CC1,.,.,.,.,.,.
O=C(NCCCc1ccccc1)c1nc2sccn2c1-c1ccc(C(F)(F)F)cc1,.,?,.,.,?,/
Cc1c(O)cccc1C(=O)N1CCCN(Cc2ccc(F)cc2)C(C(C)C)C1 (configuration not stated),.,45µM,.,.,?,.
O=C(c1nnc(CNC2CC2)n1-c1ccccc1)N1CCC[C@@H]1C(c1ccccc1)c1ccccc1,.,?,.,.,?,.
COc1ccccc1C(=O)N1CCc2[nH]nc(C(=O)NCCCc3ccccc3)c2C1,.,?,.,.,?,.
COc1ccc(-c2cc(N3CCCC(NC(=O)c4ccccc4F)C3)n[nH]2)cc1 (configuration not stated),.,?,.,.,?,?
O=C(Nc1cccc(-c2nnc3n2CCCC3)c1)c1cc(-c2ccccc2)n[nH]1,.,28µM,.,.,.,2.2µM
COc1cccc(C(=O)N2CCCN(c3cc(-c4ccc(Cl)cc4)[nH]n3)CC2)c1OC,.,?,.,.,?,.
COc1ccc(CN(C)C2CCCN(CCc3ccccc3)C2)cc1F (configuration not stated),.,?,?,.,?,.
CSc1cccc(NC(=O)C2CCN(c3cnc4nc(C)c(C)nc4c3)CC2)c1,.,?,.,.,.,?
COCCn1nc2n(c1=O)CCN(C(=O)COc1ccc(Cl)cc1C)CC2,.,?,.,.,.,.
CCCNC(=O)N(C1CCOCC1)C1CCN(C(=O)Cc2cccnc2)CC1,.,.,.,.,.,.
CN1CCN(C(=O)c2cc(-c3ccc(F)cc3)c3nncn3n2)CC1,.,.,.,.,.,/
O=C(NCc1cccc(Cl)c1)c1nc2cccnc2n(CCc2ccccc2)c1=O,.,35.5µM,?,.,?,/
COc1cccc(-c2noc(CC3CCN(C(=O)c4ccc(C)cc4C)CC3)n2)c1,.,35.5µM,?,.,?,.
COc1cc(OC)cc(-c2onc(C)c2C(=O)NCCC(c2ccccc2)c2ccccc2)c1,.,39.8µM,.,.,?,.
COc1ccc(-c2ccc3c(n2)CN(Cc2ccccc2F)C(=O)CO3)cc1OC,.,50µM,?,?,25µM,.
Cc1cnc(CCNS(=O)(=O)c2ccc(C#N)cc2)n1C1CC1,.,?,.,.,.,.
Cc1ccc(CCNC(=O)C2CCN(C(=O)c3nnn4c3COC(c3ccc(C)cc3)C4)CC2)cc1 (configuration not stated),.,.,.,.,.,8.91µM
O=C1Nc2ccccc2O[C@H]2C[C@@H]1N(Cc1ccc(C(F)(F)F)cc1)C2,.,71µM,.,.,?,.
CC(C)n1cc(CN2CCCN(S(=O)(=O)c3ccccc3)CCC(=O)NCC2)c2ccccc21,.,?,.,.,?,.
SMILES,IP6K1 inh,HEK cytotox,SNCA expr inh,HEK293 viab,3T3 cytotox,Luciferase inh
Cc1cc(C(=O)NCC2(COc3ccc(S(C)(=O)=O)cc3)C[C@@H](O)[C@@H](O)C2)n(C)n1 (some centres not stated),.,.,.,.,.,.
COc1ccccc1C(=O)N1CCN(c2ccc3nnc(-c4ccccc4)n3n2)CC1,.,?,/,/,?,/
CC1CCN(C(=O)c2ccc(-c3ccc(N4CCSCC4)nc3)cc2)CC1,.,20µM,?,?,?,?
COc1ccccc1C(=O)NC[C@@H]1C=C(C)[C@H](Cc2nc3ccncc3[nH]2)C[C@H]1C(C)C,.,35µM,.,?,?,.
COC(=O)c1ccc2nc(C[C@@H]3C[C@@H](C(C)C)[C@H](CNC(=O)c4cccnc4)C=C3C)[nH]c2c1,.,?,.,.,?,.
O=[S+]([O-])(NC1CCN(Cc2cccc(-c3ccc(F)c(F)c3)c2)CC1)c1ccccc1,.,28µM,/,/,20µM,/
Cc1ccc(Nc2ccnc(N3CCCC(C(=O)NC(C)C)C3)n2)cc1 (configuration not stated),.,?,.,.[12.5 µM],?,/
CCCCCC(=O)N1CCC(=O)N(CC)C[C@H]2COc3ccccc3[C@H]21,.,?,/,/,?,/
CC(C)(C)CN1CCOC[C@H]1c1ncc(-c2ccccc2)[nH]1,.,79µM,.,.,?,.
COc1ccc(-c2cc(N3CCC(NC(=O)c4ccc(C)cc4C)C3)n[nH]2)cc1 (configuration not stated),.,?,.,.,?,.
O=C(c1ccc2[nH]ccc2c1)N1CCCN(c2cc(-c3ccc(Br)cc3)[nH]n2)CC1,.,22.4µM,?,.,31.6µM,.
COCCCn1c(=O)c(C(=O)NCCOC)nc2cccnc21,.,.,.,.,.,/
Oc1cc(-c2cccc(Cl)c2)cc2c1OCCN(Cc1noc(C3CC3)n1)C2,.,?,.,.,?,.
O=C(c1nnc(COc2ccc(F)cc2)n1-c1ccccc1)N1CCC[C@@H]1C(c1ccccc1)c1ccccc1,.,?,?,?,6.3µM,.
O=C(c1ccc(-n2cnnn2)cc1O)N1CCCC(CCc2ccc(F)cc2)C1 (configuration not stated),.,35µM,?,.,?,.
Cc1ccc2c(C)c(C(=O)N(C)CCOc3ccccc3)oc2c1C,.,?,.,.,.,39.8µM
COc1ccccc1-c1ccc(C(=O)N2CCC(C(=O)NCc3cccc(F)c3)CC2)cc1,.,?,.,.[12.5 µM],?,/
COc1ccc(Cl)cc1C(=O)N1CCCN(c2cc(-c3ccc(C)c(C)c3)[nH]n2)CC1,.,?,?,.,40µM,.
O=c1c(-c2cccs2)nc2cnc(N3CCNCC3)nc2n1Cc1cccs1,/,/,17.8µM,?,/,/
